In one assay the target is ADORA2B. The assay can be described thus: pooled miR-30 sensor sort-seq; sequence = guide strand. The conditions noted are these: shRNA.
Regarding TTAAAAACAAAAGAGTCTGTTA, the sensor-assay potency score (higher = more potent) was -0.121. Turning to TTGGTGGCACTGTCTTTACTGT, the sensor-assay potency score (higher = more potent) was -1.19.

Take TAAATATATTTGTCAATCCTTG: the sensor-assay potency score (higher = more potent) was -0.669. Same read-out and setting: in the case of TATATTTGTCAATCCTTGGAGC it was -0.159. Take TTAATGTAGATCACCAGCATTA: the sensor-assay potency score (higher = more potent) was -1.17.

For TCCCACTCTTGACATCTGCTTG, the sensor-assay potency score (higher = more potent) was -0.99. Same read-out and setting: next, TTTCACAATGAAAACCAGCCGT: -0.477.

For the sequence TTTGTCAATCCTTGGAGCCTAC, the sensor-assay potency score (higher = more potent) is -0.74. Consider TAGCGGAAGTCTCGGTTCCGGT, for which the sensor-assay potency score (higher = more potent) was -1.62. On the same count and under the same terms, in the case of AAGTGTAGCGGAAGTCTCGGTT it was -0.00274; in that of ATTTTGTGAAAAGTGTAGCGGA, -0.0457; in that of TATACCATGTAGCTCATGGGGA, -0.182. In the case of TTTCCTTGTGAGGTGTAGCTAT, the sensor-assay potency score (higher = more potent) is -0.397.

The next assay concerns the target ADRA1D. Described as above. The conditions noted are these: shRNA.
In the case of TTCAGCTGCGGGAACAAGGAGC, the sensor-assay potency score (higher = more potent) was -0.905. Consider TAGTCGGCCAATTCGTAGGCCT, for which the sensor-assay potency score (higher = more potent) is -0.797. The same measure, in the same setting: next, TAGAAGGAGCACACGGAGGAGA: -0.379; TAGGGACACAGCCTCCACCTCT: -1.05.

Take TACCGCAGAAGCGCTCGTCAGG: the sensor-assay potency score (higher = more potent) is -1.24. In the case of TTGGTGACGGTCTGCAGGTGGC, the sensor-assay potency score (higher = more potent) was -1.18. The same measure, in the same setting: in the case of TAGTTGGTGACGGTCTGCAGGT it was -0.977; in that of TTCTTCTCACGGGAGAACTTGA, -1.13. Still for that read-out and setting: next, TGACAAGCAGGTTACCTGCCAC: -0.511; TTGGCGCGCAGCTGGGTCGTGG: -1.53; TGAGAGGATGACAAGCAGGTTA: -0.372. Still for that read-out and setting: next, TACATGACCACGATGACCGCCA: 0.517; TGCTGTAGTCGGCCAATTCGTA: -0.975. Regarding TTGCGCTCGGTCATGATGGCTG, the sensor-assay potency score (higher = more potent) was -0.179. The same measure, in the same setting: in the case of ATGCGCAGCACCACCTCGGAGG it was -1.52; in that of TACCGGTCCACGGAGATGGTGC, -1.15.

For TTCACGATGAAATAGTTGGTGA, the sensor-assay potency score (higher = more potent) is -0.48. Consider ATAGTTGGTGACGGTCTGCAGG, for which the sensor-assay potency score (higher = more potent) was -1.13. The same measure, in the same setting: in the case of TAGATGAGCGGGTTCACGCAGC it was -0.546; in that of TTGGCCGCTTTCTTCTCACGGG, -0.602. Consider TACGGTGGCGCTCAGCAGCAGG, for which the sensor-assay potency score (higher = more potent) is -1.13. Consider AAGAAGAAAGGGAACCAGCAGA, for which the sensor-assay potency score (higher = more potent) is -0.303.

The next assay concerns the target ADRA2B. The description is as above. As to conditions: shRNA.
Consider AAGGTGAAGCGCTTCTCCCGGG, for which the sensor-assay potency score (higher = more potent) was -0.311.

In the case of TTCCAAATCTAGCAGGTCCATC, the sensor-assay potency score (higher = more potent) is -1.43. The same measure, in the same setting: in the case of AAGATGGTGTAGATAACAGGGT it was -0.352; in that of TACACCTCGCACCACGTGCGCC, -1.33. Same read-out and setting: next, TCGAGCGCCAGGTACACCTCGC: -0.894.

Values taken from the OligoGym collection.
Note: reference of the scale not given here.
